# Assay results reported in ChEMBL document CHEMBL1961873, “Compounds: GSK PKIS; Assays: Nanosyn kinase panel” (2012).
# Molecular target: Angiopoietin-1 receptor (Homo sapiens) (UniProt Q02763);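 further: reported value is the mean TIE2 inhibition from the GSK PKIS dataset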
# Conditions: at 1 µM
# Chain of Angiopoietin-1 receptor (Homo sapiens) (Q02763 whole entry): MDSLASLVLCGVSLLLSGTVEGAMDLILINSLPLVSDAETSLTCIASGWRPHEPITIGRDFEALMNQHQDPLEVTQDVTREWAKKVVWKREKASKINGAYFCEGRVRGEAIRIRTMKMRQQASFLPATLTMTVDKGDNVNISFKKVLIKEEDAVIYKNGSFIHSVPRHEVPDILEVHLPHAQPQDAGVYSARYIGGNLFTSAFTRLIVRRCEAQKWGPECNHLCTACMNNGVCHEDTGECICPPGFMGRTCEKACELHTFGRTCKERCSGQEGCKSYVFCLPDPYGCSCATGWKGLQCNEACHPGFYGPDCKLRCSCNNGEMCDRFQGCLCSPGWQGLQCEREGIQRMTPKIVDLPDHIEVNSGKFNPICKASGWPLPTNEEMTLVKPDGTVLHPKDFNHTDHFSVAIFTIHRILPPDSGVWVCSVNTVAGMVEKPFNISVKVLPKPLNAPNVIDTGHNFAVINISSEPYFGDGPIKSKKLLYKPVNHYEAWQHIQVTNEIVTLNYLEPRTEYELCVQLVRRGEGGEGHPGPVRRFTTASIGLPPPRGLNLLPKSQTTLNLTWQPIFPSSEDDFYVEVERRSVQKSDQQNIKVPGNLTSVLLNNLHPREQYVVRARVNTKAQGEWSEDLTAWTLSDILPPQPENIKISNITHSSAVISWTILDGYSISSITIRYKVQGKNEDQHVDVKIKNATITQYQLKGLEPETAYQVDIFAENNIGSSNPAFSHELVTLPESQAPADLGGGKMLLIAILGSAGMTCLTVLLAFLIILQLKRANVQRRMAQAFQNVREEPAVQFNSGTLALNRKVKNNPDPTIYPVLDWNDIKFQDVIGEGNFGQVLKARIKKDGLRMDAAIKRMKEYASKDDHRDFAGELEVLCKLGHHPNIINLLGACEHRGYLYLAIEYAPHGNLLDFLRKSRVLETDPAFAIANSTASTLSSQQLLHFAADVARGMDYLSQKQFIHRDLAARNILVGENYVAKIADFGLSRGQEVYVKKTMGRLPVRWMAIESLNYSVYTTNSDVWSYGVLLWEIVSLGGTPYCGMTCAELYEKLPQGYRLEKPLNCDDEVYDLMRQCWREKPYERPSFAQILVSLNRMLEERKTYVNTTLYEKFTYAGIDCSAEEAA
row,Compound,inhibition
1,FC(F)(F)c1ccc(-c2nn3ncccc3c2-c2ccnc(Nc3ccc4c(c3)OCCO4)n2)cc1,33.8%
2,Nc1ccc(C#Cc2cncnc2Nc2ccc(OCc3cccc(F)c3)c(Cl)c2)cc1,3.47%
3,Cc1ccc(O)cc1Nc1ccnc2ccc(S(C)(=O)=O)cc12,70.5%
4,NS(=O)(=O)c1ccc(NC=C2C(=O)Nc3ccc4ncsc4c32)cc1,19.6%

# Molecular target: T1, Non-receptor tyrosine-protein kinase TNK1 (Homo sapiens) (UniProt Q13470);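 further: reported values are mean inhibition figures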
# T1 sequence (whole entry): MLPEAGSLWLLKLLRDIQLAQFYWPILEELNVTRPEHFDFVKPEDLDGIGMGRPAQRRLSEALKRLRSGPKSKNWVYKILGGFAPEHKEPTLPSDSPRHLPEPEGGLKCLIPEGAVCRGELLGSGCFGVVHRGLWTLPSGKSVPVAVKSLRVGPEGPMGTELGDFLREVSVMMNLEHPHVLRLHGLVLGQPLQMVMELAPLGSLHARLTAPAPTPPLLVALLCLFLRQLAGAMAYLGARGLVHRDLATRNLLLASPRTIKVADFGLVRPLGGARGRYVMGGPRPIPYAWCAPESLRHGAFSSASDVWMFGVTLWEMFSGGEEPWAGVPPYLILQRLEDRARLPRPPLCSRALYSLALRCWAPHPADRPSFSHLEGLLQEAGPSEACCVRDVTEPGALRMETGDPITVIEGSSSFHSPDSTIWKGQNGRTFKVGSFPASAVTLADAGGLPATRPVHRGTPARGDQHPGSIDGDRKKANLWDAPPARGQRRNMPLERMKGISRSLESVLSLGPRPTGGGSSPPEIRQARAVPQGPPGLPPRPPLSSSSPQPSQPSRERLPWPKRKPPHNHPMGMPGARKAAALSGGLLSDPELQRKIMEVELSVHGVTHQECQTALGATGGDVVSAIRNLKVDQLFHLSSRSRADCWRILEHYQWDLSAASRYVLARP
# Conditions: at 0.1 µM
row,Compound,inhibition
1,COc1cc2ncnc(Nc3ccc(C)c(O)c3)c2cc1OC,5.34%
2,Cc1cc(-c2ccccn2)cc(C)c1/C=C/c1cncc(-c2nn[nH]n2)c1,9.02%
3,CC(C)c1ccc2c(c1)NC(=O)/C2=N/Nc1ccc(S(N)(=O)=O)cc1,2.2%
4,CCn1c(-c2nonc2N)nc2ccc(F)cc21,7.71%
5,CN(c1ccc(NC(=O)Nc2ccc(OC(F)(F)F)cc2)cc1)c1ccnc(Nc2cccc(S(N)(=O)=O)c2)n1,21.4%
6,c1ccc(Nc2ncc(-c3ccccc3)o2)cc1,5.05%
7,CCOc1nccc2c1nc(-c1nonc1N)n2CC,2.63%
8,COc1cccc(-n2ncc3c(N/N=C/c4ccc(S(C)(=O)=O)cc4)ncnc32)c1,10.4%
9,Cc1ccc2c(-c3ccnc(Nc4cccc(C(F)(F)F)c4)n3)c(-c3ccccc3)nn2n1,2.78%
10,NS(=O)(=O)c1cccc(Nc2cc(-c3ccc(F)cc3)n[nH]2)c1,2.68%
11,CCCN1CCCC(c2ccc(Nc3nc(Nc4cc(F)ccc4C(N)=O)c4cc[nH]c4n3)c(OC)c2)C1 (configuration not stated),41.2%
12,c1ccc(Cc2nc3ccc(Nc4ncnc5ccccc45)cc3[nH]2)cc1,1.92%
13,CN1CCN(C(=O)c2ccc(NC(=O)Nc3ccc(N(C)c4ccnc(Nc5ccc(CS(C)(=O)=O)cc5)n4)cc3)cc2)CC1,46.2%
